# Results filed as inconclusive are left out. Activity calls are given as the source filed them. How the source made its calls: active means hit-call score of the fitted dose curve at least 0.9, where 1 is the maximum; inconclusive means response in the unintended direction; inactive means score below 0.9.
# Molecular target: Estrogen receptor (Homo sapiens) (UniProt P03372)
# Test: ATG_ERa_TRANS: Attagene TRANS-FACTORIAL HepG2 Assay for human Estrogen Receptor alpha (ERa) (AID 2282970)
# Conditions: HepG2 Attagene TRANS ERa GAL4 reporter, mRNA
# Method in brief: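 One of 30 multiplexed endpoints from a HepG2 TRANS system, this one reports ERa-Gal4-driven reporter mRNA. Transcripts were quantified 24 hours post-dosing by fluorescent RT-PCR and capillary electrophoresis, with activity scored as induction over DMSO.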
# Estrogen receptor (Homo sapiens), sequence (P03372 whole entry, looked up): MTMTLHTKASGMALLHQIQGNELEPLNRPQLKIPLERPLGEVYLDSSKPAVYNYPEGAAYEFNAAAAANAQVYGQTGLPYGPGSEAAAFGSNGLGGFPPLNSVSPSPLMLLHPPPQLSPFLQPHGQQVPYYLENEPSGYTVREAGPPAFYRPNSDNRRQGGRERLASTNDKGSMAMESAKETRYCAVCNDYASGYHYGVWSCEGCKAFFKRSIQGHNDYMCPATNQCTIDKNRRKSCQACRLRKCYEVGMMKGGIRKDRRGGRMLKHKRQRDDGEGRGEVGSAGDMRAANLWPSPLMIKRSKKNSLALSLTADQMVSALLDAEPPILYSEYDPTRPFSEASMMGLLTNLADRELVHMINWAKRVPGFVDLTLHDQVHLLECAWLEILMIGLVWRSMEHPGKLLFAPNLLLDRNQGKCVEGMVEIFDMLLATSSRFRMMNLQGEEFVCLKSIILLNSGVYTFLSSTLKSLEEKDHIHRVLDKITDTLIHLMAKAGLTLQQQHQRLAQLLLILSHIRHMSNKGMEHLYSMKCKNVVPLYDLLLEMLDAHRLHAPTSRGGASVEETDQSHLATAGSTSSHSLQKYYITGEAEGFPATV
SMILES,outcome,AC50
CCn1c2ccccc2c2ccccc21,inactive,–
O=S(=O)(O)c1ccc(Cl)cc1,inactive,–
NS(=O)(=O)C(F)(F)C(F)(F)C(F)(F)C(F)(F)C(F)(F)C(F)(F)F,–,13.9 µM (active)
CCc1cc(Cc2cc(CC)c(N)c(CC)c2)cc(CC)c1N,inactive,–
CCN(CC)c1ccc(C=O)cc1,inactive,–
CC(C)Nc1ccc(NC(C)C)c2c1C(=O)c1ccccc1C2=O,inactive,–
Cc1cc(C)c(O)c(C(C)(C)C)c1,inactive,–
CCCCCCCCn1sc(Cl)c(Cl)c1=O,inactive,–
CC(C)(C)c1cc(CCC(=O)OCC(COC(=O)CCc2cc(C(C)(C)C)c(O)c(C(C)(C)C)c2)(COC(=O)CCc2cc(C(C)(C)C)c(O)c(C(C)(C)C)c2)COC(=O)CCc2cc(C(C)(C)C)c(O)c(C(C)(C)C)c2)cc(C(C)(C)C)c1O,–,21.8 µM (active)
Cc1cc(O)c(C(C)(C)C)cc1C(C)(C)C,inactive,–
Cc1ccc(O)c(-n2nc3ccccc3n2)c1,–,13.4 µM (active)
C=CC(=O)OCC(F)(F)C(F)(F)C(F)(F)C(F)(F)C(F)(F)C(F)(F)C(F)(F)C(F)F,–,1.52 µM (active)
CCCCC(CC)COC(=O)c1ccc(N(C)C)cc1 (stereo unspecified),–,5.75 µM (active)
CC(O)C#CC(C)O (stereo unspecified),inactive,–
O=C(c1ccccc1)c1ccc(Cl)cc1,–,12.1 µM (active)
CC(C)(C)C(=O)C1C(=O)c2ccccc2C1=O,inactive,–

# Source: PubChem BioAssay (EPA / NIEHS)
